Screening data (PubChem BioAssay)
This is a sample that favours compounds with a hit; in the whole collection about 6.8% have one here.
TSG101-PTAP inh: blocks PTAP/TSG101 interaction to inhibit HIV-1 budding; AID 493005; Potency, µM (doses to about 115 µM), inactives show at the top dose activity change, negative = inhibition, most hits filed as inhibitors; 340,000 tested, under 10 active; Q99816; Fluorescence polarization, FITC-PTAP peptide / Tsg101 binding; active means well fitted inhibition curve with a large enough effect in the main read-out, with a control signal flat, not every such curve was filed as active; inconclusive means small, poorly fitted or top-dose-only effect, or effect the other way, or a change in a side signal; inactive means no such curve, though single readings can be large or run the other way; further: % of control where 0% means no effect
Target sequence (Q99816 whole entry, looked up): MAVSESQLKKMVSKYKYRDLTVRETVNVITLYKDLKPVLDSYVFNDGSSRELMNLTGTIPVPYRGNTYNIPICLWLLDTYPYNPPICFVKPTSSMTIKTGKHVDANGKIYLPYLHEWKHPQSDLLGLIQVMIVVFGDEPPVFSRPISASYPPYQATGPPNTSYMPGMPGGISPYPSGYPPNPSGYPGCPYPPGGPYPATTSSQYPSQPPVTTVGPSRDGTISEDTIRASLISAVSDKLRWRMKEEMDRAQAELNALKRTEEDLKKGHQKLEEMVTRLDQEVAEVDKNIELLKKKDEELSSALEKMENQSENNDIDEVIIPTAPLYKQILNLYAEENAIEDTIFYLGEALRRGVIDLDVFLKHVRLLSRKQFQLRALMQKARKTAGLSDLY
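FP read-out: FITC-PTAP peptide, 50 nM final, binding Tsg101 binding domain, 10 uM final; 20 min, r.t.; 10 mM HEPES pH 7.5, 0.15 M NaCl, 0.01% Tween 20, 3 mM EDTA, 0.1 mM TCEP.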
SW480 rereplic: inducers of DNA re-replication in SW480 colon cancer cells. SW480 DNA re-replication, Hoechst DNA content imaging, 48 h. Potency, µM (series often up to 46.1 µM), for the others: top-dose re-replication activation, most hits filed as activators. 340,000 tested, 1.8% active. AID 624297; further: % of control where 0% means no effect; nearly all actives have a fitted effect of over 55% in size
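DNA re-replication was detected as more nuclei of elevated Hoechst intensity after 48 hr exposure to compound (23 nL pinned per well of 250 cells).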
KB-3-1 cytotox: KB-3-1 parental cell cytotoxicity; AID 1347075; Potency, µM (titrated, usually from 46.1 µM), actives largely listed as cytotoxic; 400,000 tested, 1.4% active; KB-3-1 viability, CellTiter-Glo ATP luminescence, 72 h; further: on the % scale 0 is the no-effect control and ±100 the full control effect; nearly all actives have a fitted effect of over 60% in size
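Screening of KB-3-1 cells (DMEM, 10% FBS, phenol-red free) ran from lowest to highest compound concentration; after 72 h at 37 °C viability was read luminescently and curves fitted.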
MCF10A rerep: inducers of DNA re-replication in MCF 10A breast cells. MCF 10A DNA re-replication, Hoechst nuclear intensity, 48 h. Potency, µM (highest dose often 46.1 µM), without a hit: top-dose activity, positive = re-replication, usual class: activators. 350,000 tested, 2.9% active; further: % of control where 0% means no effect; nearly all actives have a fitted effect of over 50% in size
PINK1 expr mod: PINK1 expression modulation; Potency, µM (titrated, usually from 76.6 µM), without a hit: at the highest dose activation (PINK1 increase), hits mostly activators; 410,000 tested, 0.2% active; AID 624263; PINK1 immunofluorescence, high-content cytometry, 24 h; active means well fitted activation curve with a large enough effect; inconclusive means small, poorly fitted or top-dose-only effect; cell line not stated here; further: % of control where 0% means no effect; nearly all actives have a fitted effect of over 65% in size
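Stable cell line treated 24 h with compounds at 5 concentrations (CCCP controls), then fixed and immunostained for PINK1 plus nuclear and cell stains; PINK1 immunofluorescence quantified by laser-scanning microplate cytometry.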
KB-V1 cytotox: KB-V1 MDR subline cytotoxicity | KB-V1 MDR cells viability, CellTiter-Glo, 72 h | 400,000 tested, 3.4% active | Potency, µM (highest dose often 46.1 µM), usual class: cytotoxic; further: on the % scale 0 is the no-effect control and ±100 the full control effect; nearly all actives have a fitted effect of over 60% in size
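KB-V1 MDR subline cells in DMEM (phenol-red free, 10% FBS) exposed to compounds in qHTS concentration series for 72 h at 37 degrees C. Viability read by CellTiter-Glo luminescence; concentration-effect curves fitted after normalization and correction.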
Active calls of the source: *; ! = a repeat was not active; [ ] = remark or other dose. Unless noted, the call rests on the fitted dose curve; in most records, active means well fitted curve in the direction sought with a large enough effect; inconclusive means small, poorly fitted or top-dose-only effect, or another doubt; inactive means no such curve, though single readings can be large; an effect the other way counts as inactive or inconclusive. Potency means the concentration at half of the fitted maximal effect.

What do the screens show for `C=C(C)COc1ccc(-c2nc(N)nc(C(F)(F)F)c2-c2ccc(OC)cc2)c(O)c1`?
TSG101-PTAP inh: 0.0%; SW480 rereplic: 20.6µM*; KB-3-1 cytotox: inactive; MCF10A rerep: 2.59µM*; PINK1 expr mod: inconclusive; KB-V1 cytotox: inactive

How did CCN(CC)CCNC(=O)c1ccc2c(c1)NC(=O)C(CS(=O)(=O)Cc1ccc(F)cc1Cl)N2 (stereo not given) do in these assays?
KB-3-1 cytotox: inactive; PINK1 expr mod: 0.4%; KB-V1 cytotox: inactive

Results for O=C(C1CCCN(S(=O)(=O)c2ccccc2)C1)N1CCCCCC1 (stereo not given) ?
TSG101-PTAP inh: 3.1%; SW480 rereplic: 0.517µM*!; KB-3-1 cytotox: inactive; MCF10A rerep: 29.1%; PINK1 expr mod: 2.6%; KB-V1 cytotox: inactive

Results for O=C(CSc1nnc(-c2cccs2)n1-c1cccc(Cl)c1)c1cccc2c1OCCO2 ?
TSG101-PTAP inh: -6.5%; SW480 rereplic: 1.6%; KB-3-1 cytotox: inactive; MCF10A rerep: 3.6%; PINK1 expr mod: 6.1%; KB-V1 cytotox: 8.2µM*

What do the screens show for `Cc1ccc(-c2nc(CS(=O)(=O)CC(=O)NC(C)CCc3ccccc3)c(C)o2)cc1` (stereo not given)?
KB-3-1 cytotox: inactive; PINK1 expr mod: -0.4%; KB-V1 cytotox: inactive

What do the screens show for `O=C1CC(c2cccc(Cl)c2)CC(O)=C1C=NC1CCCC1` (stereo not given)?
TSG101-PTAP inh: -1.5%; SW480 rereplic: 1.3%; KB-3-1 cytotox: inactive; MCF10A rerep: inconclusive; PINK1 expr mod: 0.7%; KB-V1 cytotox: 20.6µM*

How did COc1cc(CN2CCOc3ccc(CN4CCC(O)(c5cccnc5)CC4)cc3C2)ccc1F do in these assays?
PINK1 expr mod: -0.3%

How did CCN(CC)C(=O)Cn1cc(SCC(=O)Nc2cccc(F)c2)c2ccccc21 do in these assays?
KB-3-1 cytotox: inactive; PINK1 expr mod: -0.1%; KB-V1 cytotox: inconclusive

What do the screens show for `CCc1c(C(=O)Nc2ccncc2)csc1C`?
TSG101-PTAP inh: -2.9%; SW480 rereplic: -11.1%; KB-3-1 cytotox: inactive; MCF10A rerep: 1.2%; PINK1 expr mod: 0.0%[38.3 µM]; KB-V1 cytotox: 16.4µM*

Results for CCOC(=O)c1ccc(NC(=O)CC2C(=O)N(c3ccc(F)cc3)C(=O)N2CCC(C)C)cc1 (stereo not given) ?
TSG101-PTAP inh: 1.3%; SW480 rereplic: 17.7%; KB-3-1 cytotox: 20.6µM*; MCF10A rerep: inconclusive; PINK1 expr mod: -3.4%[38.3 µM]; KB-V1 cytotox: inconclusive

How did O=C(Nc1ccc(F)c(Cl)c1)N1CCN(C(=O)c2nsc3ccccc23)CC1 do in these assays?
PINK1 expr mod: 1.0%

Results for Cn1c(=O)[nH]c(=O)c2c1nc(Br)n2CCCSc1nc2ccccc2o1 ?
TSG101-PTAP inh: -1.6%; SW480 rereplic: 7.31µM*; KB-3-1 cytotox: inconclusive; MCF10A rerep: 13µM*; PINK1 expr mod: inconclusive; KB-V1 cytotox: inconclusive

What do the screens show for `Cc1cc(N2C(=O)C=CC2=O)c([N+](=O)[O-])cc1C`?
TSG101-PTAP inh: -2.7%; SW480 rereplic: 16.4µM*; KB-3-1 cytotox: inactive; MCF10A rerep: 18.4µM*; PINK1 expr mod: 0.4%; KB-V1 cytotox: inactive

Results for CC(/C=C/c1ccccc1)=N\NC(=O)c1ccc2c(c1)OCCO2 ?
TSG101-PTAP inh: 3.5%; SW480 rereplic: 18.4µM*; KB-3-1 cytotox: inconclusive; MCF10A rerep: 20.8%; PINK1 expr mod: 4.8%; KB-V1 cytotox: inactive

Results for COc1cc(C=CC(=O)c2cc(OC)c(OC)c(OC)c2)cc(OC)c1OC ?
TSG101-PTAP inh: -0.7%; SW480 rereplic: inconclusive; KB-3-1 cytotox: 6.51µM*; MCF10A rerep: 13µM*; PINK1 expr mod: -2.0%; KB-V1 cytotox: inconclusive
